Structures can show the parent of a compound that is named as a salt.
tested on: MARIMO; test: cell viability relative to vehicle control; higher = less cytotoxic; details: 10 µM; SRSF2 genotype: SRSF2 wt/wt
Method in brief: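 Each screen used CRISPR-edited mutant and wild-type clones from four leukaemia lines. Compounds were acoustically dispensed at a single 10 µM dose, and CellTiter-Glo luminescence was read after 48 h with the supernatant first removed. Viability was analysed in Genedata Screener and given as percent of the on-plate vehicle control.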

Row | SMILES | cell viability [%]
1 | CC(C)N(CCC(=O)c1ccc2ccccc2c1)Cc1ccccc1 | 0.67
2 | O=C(NCCN1CCOCC1)c1ccc(Cl)cc1 | 98.8
3 | CCS(=O)(=O)CCn1c([N+](=O)[O-])cnc1C [Tinidazole] | 97.2
4 | CCOc1ccc(Cc2cc([C@]34OC[C@](CO)(O3)[C@@H](O)[C@H](O)[C@H]4O)ccc2Cl)cc1 [Ertugliflozin] | 101
5 | OC[C@H]1O[C@@](CO)(O[C@H]2O[C@H](CO)[C@@H](O)[C@H](O)[C@H]2O)[C@@H](O[C@H]2O[C@H](CO)[C@@H](O)[C@H](O)[C@H]2O)[C@@H]1O [Melezitose] | 111
6 | O=C(O)CCCC[C@@H]1SC[C@@H]2NC(=O)N[C@@H]21 [Biotin (Vitamin B7)] | 103
7 | Cc1nnc(C(=O)NC(C)(C)c2nc(C(=O)NCc3ccc(F)cc3)c(O)c(=O)n2C)o1 [Raltegravir (MK-0518)] | 103
8 | CCOC(=O)C=Cc1ccc(OC)cc1 [Ethyl 4-Methoxycinnamate] | 88.4
9 | CCNC(=O)[C@@H]1CCCN1C(=O)[C@H](CCCN=C(N)N)NC(=O)[C@H](CC(C)C)NC(=O)[C@@H](CC(C)C)NC(=O)[C@H](Cc1ccc(O)cc1)NC(=O)[C@H](CO)NC(=O)[C@H](Cc1c[nH]c2ccccc12)NC(=O)[C@H](Cc1cnc[nH]1)NC(=O)[C@@H]1CCC(=O)N1 [S3718 Leuprolide Acetate.cdx] | 112
10 | CCCCOc1ccc(C(=O)Nc2ccc(F)cc2F)cc1 | 88.6
11 | O=C(NC1CCN(CCCCC2(C(=O)NCC(F)(F)F)c3ccccc3-c3ccccc32)CC1)c1ccccc1-c1ccc(C(F)(F)F)cc1 [Lomitapide Mesylate] | 0.68
